Reference: the supplement of paper PMC10849652
Targets with a hit are over-represented here; the source holds about 8,800 in all. About 0.5% of all pairs of compound and target were hits.

Compound: C=CC(=O)N1CCC[C@@H](n2nc(-c3ccc(Oc4ccccc4)cc3)c3c(N)ncnc32)C1 [ibrutinib]
Assay: log2 fold change, soluble protein after heating vs DMSO (PISA); higher = thermal stabilisation; K562 lysate, 10 uM; active = over 0.2 and 3.5 SD of the protein, either way, in both replicates (recomputed)
How it was run: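 Quantification was by TMTpro 16plex LC-MS/MS with equalised channel sums, applied to the supernatant after 21,000xg for 90 min. Samples were crude K562 extract at 1 mg/mL protein in PBS pH 7.4 with 1 mM MgCl2, treated with 10 μM compound for 30 min, heated for 3 min across 48°C-58°C, pooled and brought to 0.5% NP-40 at 4°C. Values are log-two fold changes in thermal stability relative to solvent controls, from duplicates.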

Chain of UniProt Q9H6S0 (Q9H6S0 whole entry, looked up): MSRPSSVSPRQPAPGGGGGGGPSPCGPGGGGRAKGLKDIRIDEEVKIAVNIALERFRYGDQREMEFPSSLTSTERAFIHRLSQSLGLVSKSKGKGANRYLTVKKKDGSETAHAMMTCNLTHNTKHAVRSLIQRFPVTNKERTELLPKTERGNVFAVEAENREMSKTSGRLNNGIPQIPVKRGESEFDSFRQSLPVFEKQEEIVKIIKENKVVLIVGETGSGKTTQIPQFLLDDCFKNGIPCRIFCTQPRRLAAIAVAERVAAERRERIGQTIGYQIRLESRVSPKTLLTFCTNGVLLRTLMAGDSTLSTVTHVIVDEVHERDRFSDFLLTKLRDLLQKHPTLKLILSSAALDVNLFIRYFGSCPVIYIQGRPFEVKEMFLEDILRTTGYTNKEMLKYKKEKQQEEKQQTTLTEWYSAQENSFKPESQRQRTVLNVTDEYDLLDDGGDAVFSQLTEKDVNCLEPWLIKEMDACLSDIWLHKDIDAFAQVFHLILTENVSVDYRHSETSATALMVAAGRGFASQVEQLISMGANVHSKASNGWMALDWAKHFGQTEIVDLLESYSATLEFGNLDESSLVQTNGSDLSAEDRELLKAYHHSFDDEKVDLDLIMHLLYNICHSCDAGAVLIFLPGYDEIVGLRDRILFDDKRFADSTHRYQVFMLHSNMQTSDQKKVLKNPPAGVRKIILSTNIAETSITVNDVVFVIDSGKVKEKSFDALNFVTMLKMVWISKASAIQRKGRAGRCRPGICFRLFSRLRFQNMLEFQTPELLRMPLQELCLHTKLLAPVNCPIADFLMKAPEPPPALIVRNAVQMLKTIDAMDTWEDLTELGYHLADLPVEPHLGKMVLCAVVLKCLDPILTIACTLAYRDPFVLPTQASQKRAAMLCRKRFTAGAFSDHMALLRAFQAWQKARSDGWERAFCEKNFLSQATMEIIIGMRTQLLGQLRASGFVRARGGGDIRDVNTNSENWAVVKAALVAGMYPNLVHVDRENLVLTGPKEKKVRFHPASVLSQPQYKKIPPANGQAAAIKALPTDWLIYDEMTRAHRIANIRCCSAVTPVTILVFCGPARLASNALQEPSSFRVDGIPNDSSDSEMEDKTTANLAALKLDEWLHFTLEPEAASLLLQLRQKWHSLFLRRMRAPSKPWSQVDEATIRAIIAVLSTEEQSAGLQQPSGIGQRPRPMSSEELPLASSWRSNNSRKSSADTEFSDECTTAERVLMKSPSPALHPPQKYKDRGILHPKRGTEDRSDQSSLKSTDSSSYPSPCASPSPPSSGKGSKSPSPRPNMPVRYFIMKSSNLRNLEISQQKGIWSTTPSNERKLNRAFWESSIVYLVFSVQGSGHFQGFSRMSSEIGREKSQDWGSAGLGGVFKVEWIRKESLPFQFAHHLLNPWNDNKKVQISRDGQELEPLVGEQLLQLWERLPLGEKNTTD
Chain of UniProt Q9Y4P8 (Q9Y4P8 whole entry, looked up): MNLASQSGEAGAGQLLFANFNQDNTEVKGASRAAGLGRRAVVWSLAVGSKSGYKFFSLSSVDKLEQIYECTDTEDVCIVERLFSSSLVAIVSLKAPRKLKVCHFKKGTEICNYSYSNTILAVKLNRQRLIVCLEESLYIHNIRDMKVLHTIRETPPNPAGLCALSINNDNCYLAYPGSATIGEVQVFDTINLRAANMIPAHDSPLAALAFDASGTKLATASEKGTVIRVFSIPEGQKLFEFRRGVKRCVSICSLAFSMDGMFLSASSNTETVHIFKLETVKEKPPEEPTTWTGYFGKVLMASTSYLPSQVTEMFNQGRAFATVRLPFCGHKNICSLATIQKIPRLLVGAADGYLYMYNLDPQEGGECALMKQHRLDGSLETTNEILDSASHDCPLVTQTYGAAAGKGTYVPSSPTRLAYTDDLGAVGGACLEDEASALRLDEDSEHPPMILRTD
Chain of UniProt Q9BRT2 (Q9BRT2 whole entry, looked up): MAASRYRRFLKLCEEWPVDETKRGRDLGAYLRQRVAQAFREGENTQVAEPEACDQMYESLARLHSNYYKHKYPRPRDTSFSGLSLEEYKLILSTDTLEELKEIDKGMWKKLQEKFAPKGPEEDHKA
Chain of UniProt Q86U90 (Q86U90 whole entry, looked up): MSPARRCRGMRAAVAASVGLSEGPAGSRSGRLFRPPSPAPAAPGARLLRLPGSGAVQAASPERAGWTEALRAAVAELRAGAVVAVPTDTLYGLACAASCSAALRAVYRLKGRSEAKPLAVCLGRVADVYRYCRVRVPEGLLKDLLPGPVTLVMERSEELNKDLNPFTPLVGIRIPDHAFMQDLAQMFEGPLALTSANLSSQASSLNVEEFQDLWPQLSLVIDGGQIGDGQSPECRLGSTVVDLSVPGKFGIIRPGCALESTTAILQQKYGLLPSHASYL
Chain of UniProt Q5SVZ6 (Q5SVZ6 whole entry, looked up): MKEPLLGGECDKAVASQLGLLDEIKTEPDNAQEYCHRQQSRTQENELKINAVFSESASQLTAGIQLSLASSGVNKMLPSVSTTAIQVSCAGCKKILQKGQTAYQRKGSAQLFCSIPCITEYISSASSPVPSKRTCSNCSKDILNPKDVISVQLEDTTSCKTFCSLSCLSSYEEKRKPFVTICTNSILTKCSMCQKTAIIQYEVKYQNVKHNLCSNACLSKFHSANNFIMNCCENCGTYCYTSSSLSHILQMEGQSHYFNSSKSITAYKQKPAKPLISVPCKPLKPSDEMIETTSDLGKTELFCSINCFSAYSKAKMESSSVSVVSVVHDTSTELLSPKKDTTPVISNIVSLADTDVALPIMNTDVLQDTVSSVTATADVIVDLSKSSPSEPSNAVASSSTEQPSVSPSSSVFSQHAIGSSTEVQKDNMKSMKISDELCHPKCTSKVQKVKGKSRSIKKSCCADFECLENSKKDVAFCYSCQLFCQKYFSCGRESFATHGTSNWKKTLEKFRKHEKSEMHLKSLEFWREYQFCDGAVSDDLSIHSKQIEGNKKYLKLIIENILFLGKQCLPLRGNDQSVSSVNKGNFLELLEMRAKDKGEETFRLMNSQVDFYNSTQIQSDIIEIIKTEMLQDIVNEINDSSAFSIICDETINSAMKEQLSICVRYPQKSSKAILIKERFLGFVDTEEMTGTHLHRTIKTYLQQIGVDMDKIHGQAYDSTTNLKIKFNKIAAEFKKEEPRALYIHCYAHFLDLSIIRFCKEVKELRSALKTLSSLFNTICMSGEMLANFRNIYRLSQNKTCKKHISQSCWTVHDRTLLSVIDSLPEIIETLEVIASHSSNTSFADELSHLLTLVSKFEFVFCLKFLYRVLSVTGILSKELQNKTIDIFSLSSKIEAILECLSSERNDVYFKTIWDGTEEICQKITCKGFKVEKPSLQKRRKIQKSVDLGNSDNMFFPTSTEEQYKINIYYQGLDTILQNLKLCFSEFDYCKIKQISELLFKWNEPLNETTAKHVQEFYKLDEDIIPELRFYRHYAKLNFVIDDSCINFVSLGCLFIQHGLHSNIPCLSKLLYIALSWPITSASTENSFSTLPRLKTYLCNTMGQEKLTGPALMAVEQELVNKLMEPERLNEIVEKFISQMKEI
Chain of UniProt O95619 (O95619 whole entry, looked up): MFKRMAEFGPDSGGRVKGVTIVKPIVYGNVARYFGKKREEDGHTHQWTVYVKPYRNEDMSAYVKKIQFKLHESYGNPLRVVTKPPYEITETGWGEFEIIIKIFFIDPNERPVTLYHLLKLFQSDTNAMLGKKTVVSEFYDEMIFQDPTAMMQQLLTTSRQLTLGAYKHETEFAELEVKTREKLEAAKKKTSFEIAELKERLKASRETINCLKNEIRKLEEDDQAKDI
Chain of UniProt Q96NC0 (Q96NC0 whole entry, looked up): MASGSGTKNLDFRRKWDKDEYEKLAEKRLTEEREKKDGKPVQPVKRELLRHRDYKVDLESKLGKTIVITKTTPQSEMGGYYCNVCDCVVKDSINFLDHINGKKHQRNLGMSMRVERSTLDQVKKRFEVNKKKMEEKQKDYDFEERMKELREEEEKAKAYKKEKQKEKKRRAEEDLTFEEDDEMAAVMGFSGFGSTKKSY
Chain of UniProt Q9H269 (Q9H269 whole entry, looked up): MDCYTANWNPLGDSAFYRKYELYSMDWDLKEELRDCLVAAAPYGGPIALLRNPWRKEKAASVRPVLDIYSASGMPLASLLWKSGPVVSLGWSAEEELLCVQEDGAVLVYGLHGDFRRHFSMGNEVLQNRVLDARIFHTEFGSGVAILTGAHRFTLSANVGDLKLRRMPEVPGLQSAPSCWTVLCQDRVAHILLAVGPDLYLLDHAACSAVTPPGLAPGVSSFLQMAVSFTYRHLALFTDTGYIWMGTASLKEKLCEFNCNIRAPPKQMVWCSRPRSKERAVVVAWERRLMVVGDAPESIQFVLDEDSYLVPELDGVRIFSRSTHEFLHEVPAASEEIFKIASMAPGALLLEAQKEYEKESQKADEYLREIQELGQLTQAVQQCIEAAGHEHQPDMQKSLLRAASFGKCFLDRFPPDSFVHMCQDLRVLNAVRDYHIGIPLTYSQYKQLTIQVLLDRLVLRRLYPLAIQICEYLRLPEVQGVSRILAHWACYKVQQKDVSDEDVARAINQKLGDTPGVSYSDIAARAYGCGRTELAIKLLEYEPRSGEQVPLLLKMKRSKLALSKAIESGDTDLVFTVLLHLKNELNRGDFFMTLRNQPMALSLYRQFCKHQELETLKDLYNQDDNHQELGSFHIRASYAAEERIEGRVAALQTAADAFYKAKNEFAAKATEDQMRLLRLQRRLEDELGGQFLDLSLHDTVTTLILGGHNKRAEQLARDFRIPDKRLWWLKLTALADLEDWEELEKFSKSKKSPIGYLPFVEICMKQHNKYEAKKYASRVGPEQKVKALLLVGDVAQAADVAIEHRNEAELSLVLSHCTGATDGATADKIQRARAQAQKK
Chain of UniProt Q9H9H4 (Q9H9H4 whole entry, looked up): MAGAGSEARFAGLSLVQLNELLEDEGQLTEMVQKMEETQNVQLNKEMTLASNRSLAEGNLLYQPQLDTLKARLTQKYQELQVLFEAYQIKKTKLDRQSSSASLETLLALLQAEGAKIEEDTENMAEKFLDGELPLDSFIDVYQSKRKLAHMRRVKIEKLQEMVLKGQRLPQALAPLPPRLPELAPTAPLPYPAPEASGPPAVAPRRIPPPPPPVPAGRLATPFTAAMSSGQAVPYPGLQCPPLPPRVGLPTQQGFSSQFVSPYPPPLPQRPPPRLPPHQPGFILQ

log2 fold change, inactive:
UQCC2 (UniProt Q9BRT2) 0.054
ZZEF1 (UniProt O43149) 0.018
YME1L1 (UniProt Q96TA2) -0.04
WIPI2 (UniProt Q9Y4P8) 0.047
VPS37B (UniProt Q9H9H4) 0.024
WDR41 (UniProt Q9HAD4) -0.163
WRN (UniProt Q14191) 0.02
UNC45A (UniProt Q9H3U1) 0.002
USP10 isoform 2 (UniProt Q14694) -0.038
ZNF346 (UniProt Q9UL40) -0.041
USP8 (UniProt P40818) 0.048
UTP3 (UniProt Q9NQZ2) 0.053
USP48 (UniProt Q86UV5) -0.028
YEATS4 (UniProt O95619) 0.02
VASP (UniProt P50552) -0.002
VPS16 (UniProt Q9H269) 0.009
WRNIP1 (UniProt Q96S55) 0.025
ZMYM1 (UniProt Q5SVZ6) -0.04
WRB (UniProt O00258) 0.045
ZMYM2 (UniProt Q9UBW7) -0.029
ZMAT2 (UniProt Q96NC0) 0.009
XPO5 (UniProt Q9HAV4) -0.041
YTHDC2 (UniProt Q9H6S0) 0.003
YRDC (UniProt Q86U90) 0.01
